Our source for the Potency, outcome and max activation values is PubChem BioAssay (Tox21).

In test [1] the target is Thyrotropin receptor (Homo sapiens) (UniProt P16473). Briefly: qHTS assay to identify small molecule antagonists of the thyroid stimulating hormone receptor (TSHR) signaling pathway (AID 1259385; calls by dose curve; further: nearly all actives have a fitted effect of over 20% in size). As to conditions: TSHR-HEK293 cAMP HTRF, TSH-stimulated antagonist mode; series mostly up to 92.4 µM. In short, it runs like this:
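TSHR-HEK293 cells were plated and held 18 h at 37C/5% CO2, then given compound plus Ro20-1724 and stimulated with TSH at 1.5 ng/mL final. After 30 min at room temperature, cAMP was detected with cAMP-d2/anti-cAMP-cryptate (1 h) by fluorescence.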
(Quantitative high-throughput screening tests each substance at several concentrations.)

The target in test [2] is Progesterone receptor (Homo sapiens) (UniProt P06401). Briefly: qHTS assay to identify small molecule agonists of the progesterone receptor (PR) signaling pathway (AID 1346784; calls by dose curve; further: nearly all actives have a fitted effect of over 30% in size). As to conditions: PR-UAS-bla HEK293T, beta-lactamase FRET ratio, 16 h; series mostly up to 92.4 µM. In short, it runs like this: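 Seed PR-UAS-bla HEK 293T cells (2% charcoal-stripped FBS), incubate 6 hr at 37C; add compounds in DMSO, 16 hr at 37C; add LiveBLAzer B/G substrate, 2 hr RT; read fluorescence intensity.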

Test [3] has the same target. Briefly: qHTS assay to identify small molecule antagonists of the progesterone receptor (PR) signaling pathway (AID 1346795; active means well fitted inhibition curve with a large enough effect in the signal ratio in the repeat runs, not every such curve was filed as active; the % refers to the signal ratio; further: potency means the concentration at half of the fitted maximal effect). As to conditions: PR-UAS-bla HEK293T, beta-lactamase FRET ratio, 16 h; series mostly up to 92.4 µM. In short, it runs like this:
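Screening used a GripTite HEK293T line with PR-responsive UAS-beta-lactamase. Cells were challenged with compound in the presence of 1 nM R5020 final for 16 hr at 37C; B/G FRET substrate, 2 hr room temperature, fluorescence.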

A short description of test [4]: qHTS assay to identify small molecule antagonists of the TGF-beta/Smad signaling pathway - cell viability counter screen (AID 1346824). Further: nearly all actives have a fitted effect of over 50% in size. The note with it: SBE-bla HEK293T viability, CellTiter-Glo luminescence; series mostly up to 76.8 µM. In short, it runs like this:
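SBE-bla HEK 293T cells were plated overnight at 37 C, then given compounds in DMSO plus TGF-beta1 (added as 0.25 ng/mL solution) for 5 hr. After the bla read, CellTiter-Glo was added to the same wells and luminescence read after 30 min at room temperature.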

A short description of test [5]: qHTS assay to identify small molecule agonists of the TGF-beta/Smad signaling pathway - cell viability counter screen (AID 1346829). Further: top concentration of the series differs between compounds; nearly all actives have a fitted effect of over 45% in size. As to conditions: SBE-bla HEK293T viability, CellTiter-Glo luminescence, 5 h; series mostly up to 76.8 µM. In a few lines:
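SBE-bla HEK 293T cells plated overnight, compound exposure 5 hr at 37 C. Viability read in the same wells by CellTiter-Glo luminescence after 30 min at room temperature, following the beta-lactamase read.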

Test [6] can be described thus: qHTS assay to identify small molecule agonists of the TGF-beta/Smad signaling pathway (AID 1346859; active means well fitted activation curve with a large enough effect in the signal ratio in the repeat runs, not every such curve was filed as active; the % refers to the signal ratio). As to conditions: SBE-bla HEK293T, TGF-beta/Smad beta-lactamase reporter, 5 h; series mostly up to 76.8 µM. In short, it runs like this: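 Beta-lactamase reporter activity downstream of Smad binding elements was measured in stably transfected HEK 293T cells; compounds were incubated for 5 hr, substrate for 2 hr at room temperature.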

The target in test [7] is Thyrotropin-releasing hormone receptor (Homo sapiens) (UniProt P34981). Briefly: qHTS assay to identify small molecule antagonists of the thyrotropin-releasing hormone receptor (TRHR) signaling pathway (AID 1346877; active means well fitted inhibition curve with a large enough effect in the repeat runs, not every such curve was filed as active). The note with it: TRHR-HEK293, TRH-induced calcium fluorescence, antagonist mode; series mostly up to 51.3 µM. In a few lines: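 Kinetic fluorescence (3 min, 1 s resolution) following stimulation with TRH at 1 nM final; HEK293 cells bearing human TRHR; 5 min compound preincubation at RT; concentration-response over 15 points, triplicates.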

Test [8] has the same target. Description: qHTS assay to identify small molecule agonists of the thyrotropin-releasing hormone receptor (TRHR) signaling pathway (AID 1346891; calls by dose curve;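 further: HEK293 cells expressing TRHR with calcium dye readout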). The note with it: TRHR-HEK293 calcium fluorescence, agonist mode; series mostly up to 57.6 µM. In a few lines:
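Overnight-plated (18 h, 37 °C, 5% CO2) TRHR-Hek293 cells; 2 h calcium dye at 37 °C; compound in DMSO; 3-min kinetic fluorescence read.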

Test [9] in a line: Caspase-3/7 induction in HepG2 cells by small molecules, qHTS assay (AID 1346978). Further: nearly all actives have a fitted effect of over 15% in size. As to conditions: HepG2 caspase-3/7 activation, Caspase-Glo luminescence, 17 h; series mostly up to 92.4 µM. In short, it runs like this:
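Wild-type HepG2 cells (2,000/well) were settled 5 h at 37 C, 5% CO2, then exposed to compounds in DMSO for 17 h. Caspase-3/7 activity was read by luminescence 30 min after adding Caspase-Glo 3/7 reagent at room temperature.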

Test [10] is described as follows: Caspase-3/7 induction in CHO-K1 cells by small molecules, qHTS assay (AID 1346980). Further: nearly all actives have a fitted effect of over 15% in size. The note with it: CHO-K1 caspase-3/7 induction, Caspase-Glo luminescence, 17 h; series mostly up to 92.4 µM. In short, it runs like this:
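Wild-type cells were seeded at 1,500 per well and settled 5 hr at 37 C, 5% CO2, then exposed to DMSO-dissolved compounds for 17 hr. Caspase-Glo 3/7 reagent was added, and luminescence was read after 30min at room temperature.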

Test [11] in a line: Caspase-3/7 induction in HepG2 cells by small molecules, qHTS cell viability counter screen (AID 1346981). Further: nearly all actives have a fitted effect of over 30% in size. Further: potency means the concentration at half of the fitted maximal effect. The note with it: CellTiter-Fluor fluorescence, 17 h; series mostly up to 92.4 µM. In a few lines: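 In this quantitative HTS counter screen, compounds delivered in DMSO were left on unmodified HepG2 cells for 16 hr at 37 C. Viability was then determined fluorometrically with CellTiter-Fluor, in parallel with caspase-3/7 induction in the same wells.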

Test [12] in a line: qHTS assay to identify small molecule antagonists of the progesterone receptor (PR) signaling pathway - cell viability counter screen (AID 1346798). Further: nearly all actives have a fitted effect of over 50% in size. As to conditions: PR-UAS-bla HEK293T viability, CellTiter-Glo luminescence, 16 h; series mostly up to 92.4 µM. In short, it runs like this: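 Measures cytotoxicity in parallel with the PR antagonist reporter read: HEK293T PR-UAS-bla cells get compound and R5020 for 16 hr, and remaining viable cells are quantified by CellTiter-Glo luminescence.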

A short description of test [13]: qHTS assay to identify small molecule agonists of the progesterone receptor (PR) signaling pathway - cell viability counter screen (AID 1346799; calls by dose curve; further: nearly all actives have a fitted effect of over 45% in size). As to conditions: PR-UAS-bla HEK293T viability, CellTiter-Glo luminescence, 16 h; series mostly up to 92.4 µM. In a few lines:
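Using the same plates as the PR reporter screen, HEK293T PR-UAS-bla cells received compounds for 16 hr at 37C and were then lysed with CellTiter-Glo; luminescence was read 30 min later at room temperature.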

Test [14] can be described thus: Human pregnane X receptor (PXR) small molecule agonists, qHTS cell viability counter screen (AID 1346977). Further: nearly all actives have a fitted effect of over 50% in size. Further: potency means the concentration at half of the fitted maximal effect. The note with it: PXR-Luc HepG2 viability, CellTiter-Fluor, 24 h; series mostly up to 92.4 µM. In short, it runs like this: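 After a 5hr pre-incubation, PXR-Luc HepG2 cells received compounds plus positive control in DMSO and were kept 24hr at 37C. Cell viability was quantified by fluorescence from CellTiter-Fluor added for the final hour.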

Test [15] deals with Nuclear receptor subfamily 1 group I member 2 (Rattus norvegicus) (UniProt Q9R1A7). Briefly: Rat pregnane X receptor (rPXR) activation by small molecules, qHTS assay (AID 1346983). Further: nearly all actives have a fitted effect of over 20% in size. As to conditions: rPXR luciferase reporter cells, One-Glo luminescence, 24 h; max activation: stronger effect = higher value. In short, it runs like this:
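Cell-based rPXR luciferase reporter assay, 2,000 cells per well, rested 5hr at 37 C before compound addition in DMSO, then 24 hr at 37 C. One-Glo reagent was added and luminescence read after 30 min at room temperature.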

A short description of test [16]: qHTS assay to identify small molecule agonists of the estrogen receptor alpha (ER-alpha) signaling pathway in the presence of an antagonist - cell viability counter screen (AID 1259386).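 Further: cells exposed to compounds for 22 h at 37 °C before the viability read; nearly all actives have a fitted effect of over 30% in size.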 Further: potency means the concentration at half of the fitted maximal effect. The note with it: VM7Luc4E2 viability, CellTiter-Fluor fluorescence, 22 h; series mostly up to 92.4 µM. In a few lines:
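In this counter screen, compound effects on VM7Luc4E2 viability were tested in the presence of the antagonist ICI-182,780 at 10.0nM final. Compounds were dosed at 15 concentrations, exposure lasted 22hr, and the CellTiter-Fluor signal was read.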

Test [17] can be described thus: Caspase-3/7 induction in CHO-K1 cells by small molecules, qHTS cell viability counter screen (AID 1346979). Further: nearly all actives have a fitted effect of over 35% in size. Further: potency means the concentration at half of the fitted maximal effect. As to conditions: CellTiter-Fluor fluorescence, 17 h; series mostly up to 92.4 µM. In short, it runs like this:
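Multiplexed with Caspase-Glo 3/7 in CHO-K1 cells, this counter screen added CellTiter-Fluor after 16hr of compound exposure and recorded fluorescence 1hr later.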

For test [18], the target named is Nuclear receptor subfamily 1 group I member 2 (Homo sapiens) (UniProt O75469). Briefly: Human pregnane X receptor (PXR) small molecule agonists, qHTS assay (AID 1346982). Further: nearly all actives have a fitted effect of over 35% in size. Further: potency means the concentration at half of the fitted maximal effect. As to conditions: PXR-Luc HepG2, CYP3A4 luciferase reporter, 24 h; series mostly up to 92.4 µM. In a few lines:
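Reporter HepG2 cells expressing PXR-Luc are cultured in charcoal-stripped FBS (5%), treated with compounds for 24 hr at 37 C, and assayed by ONE-Glo luminescence after 30 min at room temperature.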

A number with no mark means an inactive call. Results filed as inconclusive are left out. The source made the active and inactive calls. Unless noted, the call rests on the fitted dose curve; in most records, active means well fitted curve in the direction sought with a large enough effect in the repeat runs; inconclusive means weak or mixed curves; inactive means no such curve, though single readings can be large; an effect the other way counts as inactive or inconclusive.
On the % scale 0 is the no-effect control and ±100 the full control effect.

Chain of Thyrotropin-releasing hormone receptor (Homo sapiens) (P34981 whole entry, looked up): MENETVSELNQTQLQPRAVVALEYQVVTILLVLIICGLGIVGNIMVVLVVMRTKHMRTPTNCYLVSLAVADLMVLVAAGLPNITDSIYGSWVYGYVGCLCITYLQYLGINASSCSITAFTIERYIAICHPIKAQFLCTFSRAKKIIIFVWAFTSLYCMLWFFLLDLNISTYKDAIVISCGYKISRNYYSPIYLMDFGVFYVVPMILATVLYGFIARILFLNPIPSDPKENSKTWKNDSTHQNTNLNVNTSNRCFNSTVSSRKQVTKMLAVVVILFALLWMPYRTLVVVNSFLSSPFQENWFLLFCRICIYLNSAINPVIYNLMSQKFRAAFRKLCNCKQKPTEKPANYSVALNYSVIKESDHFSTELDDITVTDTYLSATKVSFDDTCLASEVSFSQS
Chain of Progesterone receptor (Homo sapiens) (P06401 whole entry, looked up): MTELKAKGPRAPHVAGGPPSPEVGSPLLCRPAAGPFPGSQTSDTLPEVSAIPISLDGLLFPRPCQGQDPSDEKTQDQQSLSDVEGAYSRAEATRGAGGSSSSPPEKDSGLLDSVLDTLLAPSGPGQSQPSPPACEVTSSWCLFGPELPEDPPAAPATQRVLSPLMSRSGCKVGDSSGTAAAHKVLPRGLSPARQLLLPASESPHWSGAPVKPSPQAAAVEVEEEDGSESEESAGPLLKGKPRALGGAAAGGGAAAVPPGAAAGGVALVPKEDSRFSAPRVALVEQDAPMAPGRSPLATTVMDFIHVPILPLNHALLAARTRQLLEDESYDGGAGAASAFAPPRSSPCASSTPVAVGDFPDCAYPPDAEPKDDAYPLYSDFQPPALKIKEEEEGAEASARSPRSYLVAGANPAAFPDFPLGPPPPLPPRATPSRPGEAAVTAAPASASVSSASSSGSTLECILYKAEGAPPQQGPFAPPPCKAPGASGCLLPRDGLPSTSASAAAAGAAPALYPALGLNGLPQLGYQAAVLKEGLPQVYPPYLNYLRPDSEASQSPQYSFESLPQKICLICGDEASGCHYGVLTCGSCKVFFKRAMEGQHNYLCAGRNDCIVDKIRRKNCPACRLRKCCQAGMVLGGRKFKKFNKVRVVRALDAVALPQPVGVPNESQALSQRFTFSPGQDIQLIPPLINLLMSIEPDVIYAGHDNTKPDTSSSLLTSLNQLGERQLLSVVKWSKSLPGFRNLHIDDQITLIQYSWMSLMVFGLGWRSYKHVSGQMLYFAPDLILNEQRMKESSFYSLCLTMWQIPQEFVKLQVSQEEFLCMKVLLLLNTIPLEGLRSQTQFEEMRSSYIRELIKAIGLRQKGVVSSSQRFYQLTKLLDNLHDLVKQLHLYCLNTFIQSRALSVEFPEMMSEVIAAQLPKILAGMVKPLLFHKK
Chain of Nuclear receptor subfamily 1 group I member 2 (Homo sapiens) (O75469 whole entry, looked up): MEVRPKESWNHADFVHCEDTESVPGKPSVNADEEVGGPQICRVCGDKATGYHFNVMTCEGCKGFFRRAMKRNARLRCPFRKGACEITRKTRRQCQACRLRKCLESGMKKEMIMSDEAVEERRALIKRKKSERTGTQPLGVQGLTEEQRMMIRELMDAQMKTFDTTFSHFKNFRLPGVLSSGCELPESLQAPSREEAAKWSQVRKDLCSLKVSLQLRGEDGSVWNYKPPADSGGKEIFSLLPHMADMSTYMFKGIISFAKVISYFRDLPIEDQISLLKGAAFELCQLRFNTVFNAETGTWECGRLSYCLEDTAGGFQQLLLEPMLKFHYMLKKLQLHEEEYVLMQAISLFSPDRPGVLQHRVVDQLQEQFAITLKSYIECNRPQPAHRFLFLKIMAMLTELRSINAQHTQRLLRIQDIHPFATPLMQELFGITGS
Chain of Thyrotropin receptor (Homo sapiens) (P16473 whole entry, looked up): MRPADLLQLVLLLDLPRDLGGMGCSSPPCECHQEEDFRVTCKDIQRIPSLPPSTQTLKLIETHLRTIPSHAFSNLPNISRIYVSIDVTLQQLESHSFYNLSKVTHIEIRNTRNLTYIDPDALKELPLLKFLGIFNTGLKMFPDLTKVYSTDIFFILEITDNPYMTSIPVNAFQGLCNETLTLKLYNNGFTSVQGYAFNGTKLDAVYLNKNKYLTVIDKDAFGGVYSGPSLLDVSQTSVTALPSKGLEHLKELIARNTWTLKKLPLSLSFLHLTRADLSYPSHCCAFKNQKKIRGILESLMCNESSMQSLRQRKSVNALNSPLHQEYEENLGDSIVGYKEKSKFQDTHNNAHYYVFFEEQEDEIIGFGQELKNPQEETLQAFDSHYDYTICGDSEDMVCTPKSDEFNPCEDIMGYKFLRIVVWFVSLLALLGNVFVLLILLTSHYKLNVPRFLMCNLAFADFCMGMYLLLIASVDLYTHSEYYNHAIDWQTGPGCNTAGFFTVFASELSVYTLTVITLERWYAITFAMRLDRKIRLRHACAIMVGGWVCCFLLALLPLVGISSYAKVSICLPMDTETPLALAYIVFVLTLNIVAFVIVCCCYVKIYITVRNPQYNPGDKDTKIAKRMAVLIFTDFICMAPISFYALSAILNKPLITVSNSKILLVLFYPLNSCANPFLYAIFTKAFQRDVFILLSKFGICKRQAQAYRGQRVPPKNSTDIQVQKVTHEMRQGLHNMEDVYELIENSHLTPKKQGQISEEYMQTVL
Chain of Nuclear receptor subfamily 1 group I member 2 (Rattus norvegicus) (Q9R1A7 whole entry, looked up): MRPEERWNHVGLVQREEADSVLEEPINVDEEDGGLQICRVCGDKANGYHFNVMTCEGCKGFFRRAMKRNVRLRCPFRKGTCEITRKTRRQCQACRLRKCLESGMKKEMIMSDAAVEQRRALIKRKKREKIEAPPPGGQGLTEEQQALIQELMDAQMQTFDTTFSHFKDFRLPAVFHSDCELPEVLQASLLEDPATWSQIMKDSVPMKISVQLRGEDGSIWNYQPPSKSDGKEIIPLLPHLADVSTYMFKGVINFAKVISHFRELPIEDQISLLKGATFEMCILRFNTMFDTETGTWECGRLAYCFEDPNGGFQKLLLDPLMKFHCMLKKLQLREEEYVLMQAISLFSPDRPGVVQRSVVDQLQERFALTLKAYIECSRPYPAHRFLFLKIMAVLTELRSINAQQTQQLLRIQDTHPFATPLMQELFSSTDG

Consider `O=C(CCc1ccc(O)cc1)c1c(O)cc(O)cc1O`, for which the Potency result in test [1], in [2], in test [4], in test [5], in [6] and in test [8] was “inactive” each time. The Potency result in test [9], in [10] and in test [11] was “inactive” throughout. The Potency in [3] was 31.3 µM (active). The result in test [7] was inactive.

In the case of `CN1CC(=O)N2[C@H](c3ccc4c(c3)OCO4)c3[nH]c4ccccc4c3C[C@@H]2C1=O`, the Potency result in test [1], in [2], in test [3], in test [12], in test [13] and in [5] was “inactive” each time. Further, the Potency entry in [6], in test [8], in test [14], in test [9], in test [10] and in test [11] was “inactive” throughout. The result in test [7] was inactive. In addition, the max activation in test [15] was 0.614%.

As for `C=C(C)C(=O)OCCOCCOC(=O)C(=C)C`, the Potency entry in [16], in test [2], in test [3], in test [12], in test [13] and in [4] was “inactive” in each case. Besides, the Potency result in test [5], in test [6], in test [8], in test [9], in test [17] and in test [10] was “inactive” in each case. Further, the Potency entry in [11] and in test [18] was “inactive” throughout. Besides, the result in [7] was inactive.

Turning to `CC(=O)Nc1ccc(C)cc1C`, the Potency entry in test [16], in [2], in test [3], in test [12], in test [13] and in test [4] was “inactive” in each case. Besides, the Potency entry in test [5], in test [6], in test [14], in test [9], in test [17] and in test [10] was “inactive” each time. Moreover, the Potency entry in test [11] and in test [18] was “inactive” throughout.

As to `O=[N+]([O-])c1ccc(Nc2ccc(Nc3ccccc3)c(S(=O)(=O)O)c2)c([N+](=O)[O-])c1`, the Potency in test [16] is 54.5 µM (active); in [14], 68.6 µM (active); in test [17], 54.5 µM (active); in test [11], 61.1 µM (active). Also, the Potency result in test [2], in test [3], in [12], in test [13], in [4] and in [5] was “inactive” throughout. For the same compound, the Potency result in test [6], in [8], in [9] and in [10] was “inactive” in each case. For the same compound, the outcome in test [7] was inactive.

Regarding `Nc1ccc(N=Nc2ccccc2)c(N)c1`, the Potency in [16] is 26.7 µM (active); in [3], 47.5 µM (active); in test [14], 33.6 µM (active); in [17], 59.8 µM (active); in test [11], 53.3 µM (active); in test [18] it was 1.69 µM (active). Further, the Potency entry in test [2], in test [12], in [13], in [4], in test [6] and in [8] was “inactive” in each case. In addition, the Potency result in test [9] was “inactive”. For the same compound, in test [7], the outcome was inactive.
